Experimental data reported in PubChem BioAssay AID1159580 (chemical genetic matrix, 2015).
Several values for one entry are separate records, joined by “and”; a condition that tells them apart may be missing. Identical values can stand only once. The whole screen tested about 5,500 compounds, of which about 2,000 (36%) were called active. Inconclusive results (about 18%) are left out. Cut-off read from the data, not from the text of the source: active = normalized growth mostly below about 0.91 (no sharp cut-off); inconclusive = no clear call, values can overlap the other calls; inactive = mostly above about 0.92. Some of the results follow.

Assay: chemical genetic growth profiling, strain panel (AID 1159580);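 note: tested at 20 µM; growth read once vehicle control cultures reached saturation at 30 °C; 1 = growth at the plate median or of vehicle wells; lower values mean less growth of the strain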
Conditions: S. cerevisiae deletion strains, growth OD

Measured: normalized growth

Cc1ccnc(NS(=O)(=O)c2ccc(N)cc2)n1
inactive: locus YAL013W, strain DEP1, hits give low values 1 | locus YAL021C, strain ccr4, hits give low values 0.971 | locus YAL026C, strain drs2, hits give low values 0.994 | locus YAL030W, strain snc1, hits give low values 0.999 | locus YBL061C, strain skt5, hits give low values 0.997 | locus YBR009C, strain hhf1, hits give low values 1.01 | locus YBR021W, strain FUR4, hits give low values 0.994 | locus YBR023C, strain chs3, hits give low values 0.998 | locus YBR171W, strain sec66, hits give low values 1.02 | locus YBR229C, strain ROT2, hits give low values 1 | locus YBR231C, strain swc5, hits give low values 1.01 | locus YBR279W, strain paf1, hits give low values 1.01 | locus YCL011C, strain gbp2, hits give low values 0.969 | locus YCL016C, strain dcc1, hits give low values 0.968 | locus YCL029C, strain bik1, hits give low values 1.02 | locus YCL061C, strain MRC1, hits give low values 1.01 | locus YCL069W, strain vba3, hits give low values 0.998 | locus YCR088W, strain abp1, hits give low values 1 | locus YDL005C, strain med2, hits give low values 1 | locus YDL035C, strain GPR1, hits give low values 1.01 | locus YDL040C, strain nat1, hits give low values 0.999 | locus YDL074C, strain BRE1, hits give low values 0.978 | locus YDL101C, strain DUN1, hits give low values 1.01 | locus YDL134C, strain PPH21, hits give low values 1.01 | locus YDL185W, strain tfp1, hits give low values 0.967 | locus YDL192W, strain arf1, hits give low values 1.02 | locus YDR001C, strain nth1, hits give low values 0.999 | locus YDR069C, strain doa4, hits give low values 1.02 | locus YDR101C, strain arx1, hits give low values 1.01 | locus YDR137W, strain rgp1, hits give low values 1.03 | locus YDR150W, strain NUM1, hits give low values 1 | locus YDR159W, strain sac3, hits give low values 0.968 | locus YDR162C, strain NBP2, hits give low values 1 | locus YDR195W, strain ref2 1 | locus YDR297W, strain sur2, hits give low values 1.01 | locus YDR318W, strain mcm21, hits give low values 1.02 | locus YDR334W, strain swr1, hits give low values 0.995 | locus YDR335W, strain msn5, hits give low values 0.986 | locus YDR388W, hits give low values 1.01 | locus YDR392W, strain spt3, hits give low values 0.887 | locus YDR502C, strain sam2, hits give low values 1.01 | locus YEL003W, strain gim4, hits give low values 1.02 | locus YEL037C, strain rad23, hits give low values 1.01 | locus YEL061C, strain CIN8 (second series), hits give low values 1 | locus YEL061C, strain CIN8, hits give low values 1 | locus YER015W, strain faa2, hits give low values 0.992 | locus YER016W, strain bim1, hits give low values 1.01 | locus YER110C, hits give low values 1.02 | locus YER111C, strain swi4, hits give low values 0.998 | locus YER155C, strain BEM2 (second series), hits give low values 1.02 | locus YER155C, strain BEM2, hits give low values 1 | locus YER167W, strain BCK2, hits give low values 1.01 | locus YFR010W, strain ubp6, hits give low values 1.02 | locus YGL078C, strain dbp3, hits give low values 1.01 | locus YGL086W, strain mad1, hits give low values 1.01 | locus YGL167C, strain pmr1, hits give low values 0.992 | locus YGL173C, strain kem1, hits give low values 1.02 | locus YGL227W, strain vid30, hits give low values 0.999 | locus YGL240W, strain doc1, hits give low values 1.03 | locus YGL248W, strain PDE1, hits give low values 0.998 | locus YGL253W, strain hxk2, hits give low values 0.996 | locus YGR078C, strain PAC10, hits give low values 0.971 | locus YGR135W, strain pre9, hits give low values 1.01 | locus YGR229C, strain SMI1, hits give low values 0.97 | locus YGR252W, strain gcn5, hits give low values 0.984 | locus YHR013C, strain ard1, hits give low values 0.987 | locus YHR027C, strain rpn1, hits give low values 0.999 | locus YHR030C, strain SLT2, hits give low values 1 and 0.973 | locus YHR079C, strain IRE1 (second series), hits give low values 1.01 | locus YHR079C, strain IRE1, hits give low values 0.973 | locus YHR094C, strain hxt1, hits give low values 1.01 | locus YHR129C, strain ARP1, hits give low values 1.01 | locus YHR142W, strain chs7, hits give low values 1 | locus YHR200W, strain rpn10, hits give low values 1.01 | locus YIL066C, strain RNR3, hits give low values 1.01 | locus YIL073C, strain SPO22, hits give low values 1.02 | locus YIL125W, strain kgd1, hits give low values 1 | locus YIR030C, strain dcg1, hits give low values 1.02 | locus YJL092W, strain hpr5, hits give low values 1 | locus YJL095W, strain BCK1 (second series), hits give low values 1 | locus YJL095W, strain BCK1, hits give low values 1.01 and 0.972 | locus YJL115W, strain asf1, hits give low values 0.992 | locus YJL129C, strain trk1, hits give low values 0.996 | locus YJL134W, strain LCB3, hits give low values 1 | locus YJL154C, strain vps35, hits give low values 1.01 | locus YJL164C, strain tpk1, hits give low values 0.968 | locus YJL166W, strain qcr8, hits give low values 1.02 | locus YJL168C, strain set2, hits give low values 1.01 | locus YJL187C, strain SWE1 (second series), hits give low values 1.01 | locus YJR043C, strain POL32, hits give low values 1.01 | locus YJR066W, strain TOR1, hits give low values 0.937
